Among the test systems are SR leukemia; RPMI-8226 leukemia; OVCAR-8 ovarian; OVCAR-5 ovarian; OVCAR-4 ovarian; SK-OV-3 ovarian; IGROV1 ovarian; OVCAR-3 ovarian; HS 578T breast; NCI/ADR-RES ovarian.
Common to all, as to assay: NCI-60 one-dose screen, 48 h (100 = growth as untreated, 0 = no growth, -100 = all killed)
Holding throughout (details): 10 µM

The panel holds about 83,000 compounds, 20% with a hit somewhere; the sample as a whole holds those more often.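 How to read the values: 0–100, growth inhibition (40 = 60% inhibited); 0, no net growth; -100 to 0, cell death (-40 = 40% of starting cells died; -100 = all dead).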 Values without a mark were called inactive. Activity calls are given as the source filed them. How the source made its calls: active means growth percent below 10; inactive means the rest.

`COc1ccc2c(c1)OC(N)=C(C#N)C2c1cc(OC)c(OC)c(OC)c1` (stereo not given): the growth in the test with SR leukemia was 4.02% (active); in the test with RPMI-8226 leukemia it was 11.6%; with OVCAR-8 ovarian it was 14.6%; in the test with OVCAR-5 ovarian it was 39.3%; in the test on OVCAR-4 ovarian, 39.8%; in the test with SK-OV-3 ovarian, 50%. Further, the growth in the test on IGROV1 ovarian is 7.64% (active); in the test on OVCAR-3 ovarian it was -39.8% (active); in the test on HS 578T breast it was 25.3%; in the test with NCI/ADR-RES ovarian it was -24.3% (active).

Consider `O=C(CCCCC(=O)Oc1c(Cl)cc(Cl)cc1[N+](=O)[O-])Oc1c(Cl)cc(Cl)cc1[N+](=O)[O-]`, for which the growth in the test with SR leukemia was 85.4%; in the test on RPMI-8226 leukemia, 92.9%; in the test with OVCAR-8 ovarian it was 106%; with OVCAR-5 ovarian, 109%; in the test with OVCAR-4 ovarian, 104%; with SK-OV-3 ovarian, 103%. In addition, the growth was 101% in the test on IGROV1 ovarian, 105% in the test with OVCAR-3 ovarian, 105% in the test on HS 578T breast and 102% in the test with NCI/ADR-RES ovarian.

Regarding `CCC(C)[C@H](NC(C)=O)C(=O)N[C@@H](CCCNC(=N)N)C(=O)N[C@@H](CCCCN)C(=O)N[C@@H](CC1CCC(O)CC1)C(=O)NC(C(=O)N[C@@H](CCSC)C(=O)N[C@@H](CCCNC(=N)N)C(=O)N[C@@]1(C)CCC/C=C\CCC[C@@](C)(C(=O)NC(C(=O)N[C@@H](CCC(=O)O)C(=O)N[C@@H](CC(C)C)C(=O)N[C@H](C(=O)N[C@@H](CCC(=O)O)C(N)=O)C(C)C)[C@@H](C)O)NC(=O)[C@H](CCC(N)=O)NC(=O)[C@H](CC(C)C)NC(=O)[C@H](CC(C)C)NC1=O)[C@@H](C)O` (stereo not given in full), the growth in the test with SR leukemia is 98.5%; in the test with RPMI-8226 leukemia, 95%; with OVCAR-8 ovarian, 98.4%; in the test with OVCAR-5 ovarian, 115%; with OVCAR-4 ovarian it was 100%; in the test on SK-OV-3 ovarian, 98.4%. The growth in the test on IGROV1 ovarian was 100%; with OVCAR-3 ovarian, 104%; in the test on HS 578T breast it was -7.65% (active); with NCI/ADR-RES ovarian, 108%.

As for `COc1cc(C(=O)N2CCN(c3cc4c(cc3F)c(=O)c(C(=O)NO)cn4C3CC3)CC2)cc(OC)c1OC`, the growth in the test on SR leukemia was 95%; with RPMI-8226 leukemia, 85.2%; with OVCAR-8 ovarian, 106%; in the test with OVCAR-5 ovarian, 98.1%; in the test on OVCAR-4 ovarian it was 101%; with SK-OV-3 ovarian, 103%. For the same compound, the growth in the test with IGROV1 ovarian is 110%; in the test with OVCAR-3 ovarian, 108%; with HS 578T breast, 105%; in the test on NCI/ADR-RES ovarian it was 100%.

As for `NC1=NC(c2ccccc2)C2=C(N1)/C(=C/c1ccccc1)CCC2` (stereo not given), the growth with SR leukemia is 46%; with RPMI-8226 leukemia, -7.58% (active); in the test on OVCAR-8 ovarian, 80%; with OVCAR-5 ovarian it was 106%; with OVCAR-4 ovarian, 81.3%; in the test on SK-OV-3 ovarian, 74%. The growth in the test on IGROV1 ovarian was 100%; in the test on OVCAR-3 ovarian it was 81.6%; with HS 578T breast, 88.5%; in the test with NCI/ADR-RES ovarian, 95.8%.

In the case of `CCOC(=O)C1=CSC2=NC3=C(CCC/C3=C\c3cc(OC)c(OC)c(OC)c3)C(c3cc(OC)c(OC)c(OC)c3)N12` (stereo not given), the growth with SR leukemia was 31.2%; in the test with RPMI-8226 leukemia, 22.4%; in the test on OVCAR-8 ovarian, 13.5%; with OVCAR-5 ovarian, 75.7%; in the test with OVCAR-4 ovarian, 72.3%; in the test with SK-OV-3 ovarian, 102%. Further, the growth in the test with IGROV1 ovarian was 89.7%; with OVCAR-3 ovarian, 57.1%; with HS 578T breast, 46.8%; with NCI/ADR-RES ovarian it was 3.63% (active).

For `N#CCc1csc(Cc2ccccc2)n1`, the growth with SR leukemia is 98.6%; with RPMI-8226 leukemia, 99%; with OVCAR-8 ovarian, 106%; in the test with OVCAR-5 ovarian, 110%; in the test with OVCAR-4 ovarian, 121%; with SK-OV-3 ovarian it was 104%. For the same compound, the growth is 108% in the test with IGROV1 ovarian, 106% in the test with OVCAR-3 ovarian, 99.1% in the test on HS 578T breast and 97.3% with NCI/ADR-RES ovarian.

Regarding `COc1ccc(/C=C/c2nnc(/C=C/c3ccc(OC)c(OC)c3)o2)cc1OC`, the growth in the test on SR leukemia is 11.6%; in the test with RPMI-8226 leukemia, 34%; in the test with OVCAR-8 ovarian it was 42.1%; in the test with OVCAR-5 ovarian it was 41.3%; in the test with OVCAR-4 ovarian, 57.6%; in the test on SK-OV-3 ovarian, 34.1%. Moreover, the growth in the test on IGROV1 ovarian was 22.5%; in the test with OVCAR-3 ovarian it was 17.6%; with HS 578T breast, 43.6%; with NCI/ADR-RES ovarian, 13.6%.

As to `O=c1[nH]c(=O)n(C2C[C@H](O)[C@@H](CO)O2)cc1C(F)(F)F` (stereo not given in full), the growth was 91.9% with SR leukemia; 97.5% with RPMI-8226 leukemia; 103% in the test with OVCAR-8 ovarian; 103% with OVCAR-5 ovarian; 114% in the test with OVCAR-4 ovarian; 109% in the test on SK-OV-3 ovarian. For the same compound, the growth with IGROV1 ovarian was 120%; with OVCAR-3 ovarian, 117%; with HS 578T breast it was 124%; in the test on NCI/ADR-RES ovarian it was 102%.

As to `CN(C)c1ncnc2c1nnn2C1OC(CO)C(O)C1O` (stereo not given), the growth was 31.3% in the test with SR leukemia; -4.55% (active) in the test with RPMI-8226 leukemia; 8.85% (active) with OVCAR-8 ovarian; 26.8% in the test with OVCAR-5 ovarian; 23.4% in the test with OVCAR-4 ovarian; 4.66% (active) in the test on SK-OV-3 ovarian. In addition, the growth with IGROV1 ovarian was 3.79% (active); in the test on OVCAR-3 ovarian it was -18.8% (active); in the test on HS 578T breast, 19.8%; with NCI/ADR-RES ovarian, 15.3%.

The record behind these values is PubChem BioAssay (NCI).
